Data published in ChEMBL document CHEMBL1961873, “Compounds: GSK PKIS; Assays: Nanosyn kinase panel” (2012).

Legend:
[1] = system: Proto-oncogene tyrosine-protein kinase receptor Ret (Homo sapiens), P07949 [Y791F]; settings: at 1 µM
[2] = molecular target: Macrophage-stimulating protein receptor (Homo sapiens) (UniProt Q04912); settings: at 0.1 µM
[3] = molecular target: Macrophage-stimulating protein receptor (Homo sapiens) (UniProt Q04912); settings: at 1 µM
[4] = molecular target: Proto-oncogene tyrosine-protein kinase ROS (Homo sapiens) (UniProt P08922); settings: at 0.1 µM
[5] = molecular target: Proto-oncogene tyrosine-protein kinase ROS (Homo sapiens) (UniProt P08922); settings: at 1 µM
[6] = molecular target: Proto-oncogene tyrosine-protein kinase Src (Homo sapiens) (UniProt P12931); settings: at 0.1 µM
Sequence of Proto-oncogene tyrosine-protein kinase Src (Homo sapiens) (P12931 2-536 limits assumed): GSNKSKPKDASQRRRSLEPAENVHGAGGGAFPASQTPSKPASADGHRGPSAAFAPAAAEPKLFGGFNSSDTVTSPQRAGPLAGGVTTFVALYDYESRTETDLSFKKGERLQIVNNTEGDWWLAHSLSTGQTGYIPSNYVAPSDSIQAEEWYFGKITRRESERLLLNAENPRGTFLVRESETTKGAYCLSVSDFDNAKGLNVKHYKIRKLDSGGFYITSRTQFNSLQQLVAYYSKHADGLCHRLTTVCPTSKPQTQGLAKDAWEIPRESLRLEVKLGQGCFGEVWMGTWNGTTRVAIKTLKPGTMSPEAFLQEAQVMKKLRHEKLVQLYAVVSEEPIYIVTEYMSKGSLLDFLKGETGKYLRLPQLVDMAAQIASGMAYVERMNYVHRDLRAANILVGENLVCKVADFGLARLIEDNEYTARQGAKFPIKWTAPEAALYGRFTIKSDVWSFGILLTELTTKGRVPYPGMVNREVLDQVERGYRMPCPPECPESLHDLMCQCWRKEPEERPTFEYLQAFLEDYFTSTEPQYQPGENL

[7] = molecular target: Proto-oncogene tyrosine-protein kinase Src (Homo sapiens) (UniProt P12931); settings: at 1 µM
[8] = molecular target: Tyrosine-protein kinase Srms (Homo sapiens) (UniProt Q9H3Y6); settings: at 0.1 µM
Sequence of Tyrosine-protein kinase Srms (Homo sapiens) (Q9H3Y6 whole entry): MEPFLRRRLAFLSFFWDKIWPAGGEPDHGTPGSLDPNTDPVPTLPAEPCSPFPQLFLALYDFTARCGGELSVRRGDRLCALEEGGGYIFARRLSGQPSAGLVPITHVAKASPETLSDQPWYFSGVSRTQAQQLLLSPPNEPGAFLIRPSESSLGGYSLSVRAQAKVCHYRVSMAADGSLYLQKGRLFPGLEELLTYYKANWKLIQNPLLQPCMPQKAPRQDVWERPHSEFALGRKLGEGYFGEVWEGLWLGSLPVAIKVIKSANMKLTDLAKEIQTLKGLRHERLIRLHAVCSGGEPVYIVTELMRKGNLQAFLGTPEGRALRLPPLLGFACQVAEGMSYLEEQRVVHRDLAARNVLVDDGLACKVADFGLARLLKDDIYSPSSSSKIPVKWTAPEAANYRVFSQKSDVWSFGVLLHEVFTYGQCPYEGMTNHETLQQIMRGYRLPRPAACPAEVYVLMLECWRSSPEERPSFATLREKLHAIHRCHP

[9] = molecular target: Tyrosine-protein kinase Srms (Homo sapiens) (UniProt Q9H3Y6); settings: at 1 µM
[10] = molecular target: Tyrosine-protein kinase SYK (Homo sapiens) (UniProt P43405); settings: at 0.1 µM
[11] = molecular target: Tyrosine-protein kinase SYK (Homo sapiens) (UniProt P43405); settings: at 1 µM
[12] = molecular target: T1, Tyrosine-protein kinase Tec (Homo sapiens) (UniProt P42680); settings: at 0.1 µM
T1 sequence (whole entry): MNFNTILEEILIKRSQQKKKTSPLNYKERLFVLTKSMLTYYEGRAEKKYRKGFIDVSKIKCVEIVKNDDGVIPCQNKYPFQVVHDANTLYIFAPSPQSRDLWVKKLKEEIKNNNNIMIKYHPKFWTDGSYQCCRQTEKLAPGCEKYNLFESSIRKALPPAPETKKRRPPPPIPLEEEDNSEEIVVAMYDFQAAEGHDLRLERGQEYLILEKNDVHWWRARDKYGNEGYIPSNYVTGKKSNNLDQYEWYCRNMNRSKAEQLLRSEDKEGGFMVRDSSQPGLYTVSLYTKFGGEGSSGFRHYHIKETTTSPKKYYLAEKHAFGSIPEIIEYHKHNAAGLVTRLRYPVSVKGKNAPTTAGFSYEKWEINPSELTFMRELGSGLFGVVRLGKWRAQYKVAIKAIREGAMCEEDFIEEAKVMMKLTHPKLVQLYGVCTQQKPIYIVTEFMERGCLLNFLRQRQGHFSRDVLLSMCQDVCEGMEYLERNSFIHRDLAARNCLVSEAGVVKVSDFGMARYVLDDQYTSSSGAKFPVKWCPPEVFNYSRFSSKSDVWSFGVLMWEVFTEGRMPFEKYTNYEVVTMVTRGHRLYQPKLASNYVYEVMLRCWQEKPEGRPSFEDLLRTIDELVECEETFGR

[13] = molecular target: T1, Tyrosine-protein kinase Tec (Homo sapiens); settings: at 1 µM
[14] = molecular target: Angiopoietin-1 receptor (Homo sapiens) (UniProt Q02763); settings: at 0.1 µM
Sequence of Angiopoietin-1 receptor (Homo sapiens) (Q02763 whole entry): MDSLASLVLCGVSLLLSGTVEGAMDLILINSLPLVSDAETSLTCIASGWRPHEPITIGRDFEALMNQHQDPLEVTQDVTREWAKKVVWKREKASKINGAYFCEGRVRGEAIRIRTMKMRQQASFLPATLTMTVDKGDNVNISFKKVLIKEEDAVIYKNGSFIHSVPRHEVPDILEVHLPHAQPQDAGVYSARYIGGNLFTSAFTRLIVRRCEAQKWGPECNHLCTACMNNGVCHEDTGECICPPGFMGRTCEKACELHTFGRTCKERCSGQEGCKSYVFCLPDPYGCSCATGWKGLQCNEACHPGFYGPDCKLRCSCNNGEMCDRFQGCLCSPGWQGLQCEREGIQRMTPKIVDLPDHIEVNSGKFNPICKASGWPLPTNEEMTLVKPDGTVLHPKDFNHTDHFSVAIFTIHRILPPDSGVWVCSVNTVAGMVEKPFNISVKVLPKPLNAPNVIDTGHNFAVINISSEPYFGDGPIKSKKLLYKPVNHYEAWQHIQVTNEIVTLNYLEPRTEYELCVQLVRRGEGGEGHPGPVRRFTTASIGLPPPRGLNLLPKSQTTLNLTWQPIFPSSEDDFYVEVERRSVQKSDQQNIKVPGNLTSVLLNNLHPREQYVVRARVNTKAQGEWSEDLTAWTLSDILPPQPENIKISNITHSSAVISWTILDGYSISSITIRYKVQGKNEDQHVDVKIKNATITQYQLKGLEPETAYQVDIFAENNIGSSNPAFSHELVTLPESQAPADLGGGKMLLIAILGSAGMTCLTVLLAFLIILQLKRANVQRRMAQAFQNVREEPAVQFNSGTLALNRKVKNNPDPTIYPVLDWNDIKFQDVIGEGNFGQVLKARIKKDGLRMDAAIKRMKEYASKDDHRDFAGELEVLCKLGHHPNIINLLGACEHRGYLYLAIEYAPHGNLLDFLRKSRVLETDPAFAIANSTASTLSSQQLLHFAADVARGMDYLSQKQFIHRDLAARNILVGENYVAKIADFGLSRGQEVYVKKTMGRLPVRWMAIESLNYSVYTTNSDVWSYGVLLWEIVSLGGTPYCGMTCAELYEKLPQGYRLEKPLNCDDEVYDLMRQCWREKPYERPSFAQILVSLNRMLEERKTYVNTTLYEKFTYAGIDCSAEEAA

[15] = molecular target: Angiopoietin-1 receptor (Homo sapiens) (UniProt Q02763); settings: at 1 µM
[16] = molecular target: T2, Non-receptor tyrosine-protein kinase TNK1 (Homo sapiens) (UniProt Q13470); settings: at 0.1 µM
T2 sequence (whole entry): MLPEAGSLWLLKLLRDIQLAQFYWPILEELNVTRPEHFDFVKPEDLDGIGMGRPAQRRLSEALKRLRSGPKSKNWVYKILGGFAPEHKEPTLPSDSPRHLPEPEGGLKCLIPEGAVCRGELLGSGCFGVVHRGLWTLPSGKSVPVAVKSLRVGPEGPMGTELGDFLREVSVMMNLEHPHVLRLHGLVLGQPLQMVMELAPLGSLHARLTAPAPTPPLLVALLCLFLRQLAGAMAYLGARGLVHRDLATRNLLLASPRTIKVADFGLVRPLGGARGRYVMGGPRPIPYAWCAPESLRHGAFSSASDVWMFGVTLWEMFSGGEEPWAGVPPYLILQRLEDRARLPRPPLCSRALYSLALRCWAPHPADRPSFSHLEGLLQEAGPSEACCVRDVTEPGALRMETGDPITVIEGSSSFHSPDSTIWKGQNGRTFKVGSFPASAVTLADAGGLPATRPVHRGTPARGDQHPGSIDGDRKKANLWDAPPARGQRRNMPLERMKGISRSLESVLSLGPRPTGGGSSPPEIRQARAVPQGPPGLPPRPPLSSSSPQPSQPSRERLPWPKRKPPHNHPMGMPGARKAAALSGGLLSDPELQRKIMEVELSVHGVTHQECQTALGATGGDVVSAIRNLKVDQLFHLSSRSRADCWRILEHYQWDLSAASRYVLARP

[17] = molecular target: T2, Non-receptor tyrosine-protein kinase TNK1 (Homo sapiens); settings: at 1 µM
[18] = molecular target: Activated CDC42 kinase 1 (Homo sapiens) (UniProt Q07912); settings: at 0.1 µM
Sequence of Activated CDC42 kinase 1 (Homo sapiens) (Q07912 whole entry, looked up): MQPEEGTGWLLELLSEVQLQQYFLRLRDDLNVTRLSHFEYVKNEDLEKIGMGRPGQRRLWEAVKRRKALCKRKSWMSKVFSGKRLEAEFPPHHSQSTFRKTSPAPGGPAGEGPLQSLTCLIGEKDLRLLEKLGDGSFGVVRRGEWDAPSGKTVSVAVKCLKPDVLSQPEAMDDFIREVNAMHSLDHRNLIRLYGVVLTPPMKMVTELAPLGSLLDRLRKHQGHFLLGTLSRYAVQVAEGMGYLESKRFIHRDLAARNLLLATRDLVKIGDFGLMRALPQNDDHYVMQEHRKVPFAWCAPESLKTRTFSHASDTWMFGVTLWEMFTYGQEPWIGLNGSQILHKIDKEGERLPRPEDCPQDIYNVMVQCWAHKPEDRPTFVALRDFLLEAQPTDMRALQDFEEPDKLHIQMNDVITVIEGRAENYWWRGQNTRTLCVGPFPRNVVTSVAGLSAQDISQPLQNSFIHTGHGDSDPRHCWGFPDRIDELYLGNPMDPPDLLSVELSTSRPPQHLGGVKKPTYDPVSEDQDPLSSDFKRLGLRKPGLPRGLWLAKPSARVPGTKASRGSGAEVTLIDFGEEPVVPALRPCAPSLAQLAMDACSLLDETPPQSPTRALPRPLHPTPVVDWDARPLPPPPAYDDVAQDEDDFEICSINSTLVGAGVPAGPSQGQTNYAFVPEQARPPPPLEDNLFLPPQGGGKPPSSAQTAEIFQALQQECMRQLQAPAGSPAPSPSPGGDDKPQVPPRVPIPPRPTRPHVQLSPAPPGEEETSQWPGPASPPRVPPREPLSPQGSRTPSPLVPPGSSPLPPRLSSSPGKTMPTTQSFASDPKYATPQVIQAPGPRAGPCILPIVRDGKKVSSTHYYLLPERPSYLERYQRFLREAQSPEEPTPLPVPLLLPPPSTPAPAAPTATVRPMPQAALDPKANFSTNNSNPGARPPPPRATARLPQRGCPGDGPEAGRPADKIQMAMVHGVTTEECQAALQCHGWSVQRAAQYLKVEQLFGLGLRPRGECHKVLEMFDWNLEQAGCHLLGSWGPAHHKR

[19] = molecular target: Activated CDC42 kinase 1 (Homo sapiens) (UniProt Q07912); settings: at 1 µM
[20] = molecular target: High affinity nerve growth factor receptor (Homo sapiens) (UniProt P04629); settings: at 0.1 µM;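 further: each value is a mean of replicate percent inhibition readings against TRKA kinase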
Sequence of High affinity nerve growth factor receptor (Homo sapiens) (P04629 33-796 limits assumed): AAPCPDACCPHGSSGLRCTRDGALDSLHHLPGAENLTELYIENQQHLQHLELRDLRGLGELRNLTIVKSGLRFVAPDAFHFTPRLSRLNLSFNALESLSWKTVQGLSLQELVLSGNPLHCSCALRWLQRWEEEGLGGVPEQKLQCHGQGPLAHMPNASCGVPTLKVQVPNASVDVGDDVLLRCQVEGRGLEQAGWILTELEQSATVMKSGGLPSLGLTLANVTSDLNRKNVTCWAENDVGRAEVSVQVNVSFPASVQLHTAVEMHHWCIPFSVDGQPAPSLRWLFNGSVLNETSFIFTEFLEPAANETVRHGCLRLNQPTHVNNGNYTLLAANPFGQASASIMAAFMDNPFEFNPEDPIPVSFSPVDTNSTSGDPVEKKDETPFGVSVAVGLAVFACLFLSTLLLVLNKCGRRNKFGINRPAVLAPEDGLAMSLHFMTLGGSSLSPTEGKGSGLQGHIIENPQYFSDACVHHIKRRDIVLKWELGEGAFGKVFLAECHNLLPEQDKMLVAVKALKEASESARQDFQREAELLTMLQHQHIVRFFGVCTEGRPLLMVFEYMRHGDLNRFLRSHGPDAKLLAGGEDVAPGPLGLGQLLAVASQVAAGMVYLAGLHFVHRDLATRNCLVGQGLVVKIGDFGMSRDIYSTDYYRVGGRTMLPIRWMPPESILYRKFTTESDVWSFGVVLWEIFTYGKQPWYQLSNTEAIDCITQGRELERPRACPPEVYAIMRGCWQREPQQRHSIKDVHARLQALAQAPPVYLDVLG

Sequence of Proto-oncogene tyrosine-protein kinase receptor Ret (Homo sapiens), P07949 [Y791F] (P07949 whole entry Y791F): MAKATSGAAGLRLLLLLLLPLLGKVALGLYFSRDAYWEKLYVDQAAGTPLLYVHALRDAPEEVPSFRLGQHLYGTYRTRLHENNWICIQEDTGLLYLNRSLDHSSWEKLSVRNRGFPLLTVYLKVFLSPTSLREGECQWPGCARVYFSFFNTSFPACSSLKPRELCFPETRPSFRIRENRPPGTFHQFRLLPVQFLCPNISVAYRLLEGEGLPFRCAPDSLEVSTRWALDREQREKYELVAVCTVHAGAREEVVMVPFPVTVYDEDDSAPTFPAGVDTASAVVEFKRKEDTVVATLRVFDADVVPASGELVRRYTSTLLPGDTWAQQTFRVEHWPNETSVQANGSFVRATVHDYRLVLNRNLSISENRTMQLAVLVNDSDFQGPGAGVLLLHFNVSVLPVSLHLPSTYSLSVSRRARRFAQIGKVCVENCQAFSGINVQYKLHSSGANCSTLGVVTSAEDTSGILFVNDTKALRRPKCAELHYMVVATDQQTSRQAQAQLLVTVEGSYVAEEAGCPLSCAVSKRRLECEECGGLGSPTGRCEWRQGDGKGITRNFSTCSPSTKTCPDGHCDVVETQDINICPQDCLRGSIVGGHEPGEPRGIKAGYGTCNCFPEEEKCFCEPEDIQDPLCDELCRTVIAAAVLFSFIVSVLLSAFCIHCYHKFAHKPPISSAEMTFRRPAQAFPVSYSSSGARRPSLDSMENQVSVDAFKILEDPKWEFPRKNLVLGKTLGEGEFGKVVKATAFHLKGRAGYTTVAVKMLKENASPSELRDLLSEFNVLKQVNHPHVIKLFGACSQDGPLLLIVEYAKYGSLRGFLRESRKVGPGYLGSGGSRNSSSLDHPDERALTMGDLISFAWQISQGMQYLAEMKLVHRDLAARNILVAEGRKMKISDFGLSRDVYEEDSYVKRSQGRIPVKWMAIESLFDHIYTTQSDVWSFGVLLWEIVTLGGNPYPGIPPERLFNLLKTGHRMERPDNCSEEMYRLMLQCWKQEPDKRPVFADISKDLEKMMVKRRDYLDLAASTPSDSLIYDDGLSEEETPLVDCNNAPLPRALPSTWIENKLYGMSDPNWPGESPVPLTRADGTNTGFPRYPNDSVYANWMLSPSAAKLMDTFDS

Row | Compound | inhibition [1] | inhibition [2] | inhibition [3] | inhibition [4] | inhibition [5] | inhibition [6] | inhibition [7] | inhibition [8] | inhibition [9] | inhibition [10] | inhibition [11] | inhibition [12] | inhibition [13] | inhibition [14] | inhibition [15] | inhibition [16] | inhibition [17] | inhibition [18] | inhibition [19] | inhibition [20]
1 | CNC(=O)c1sc(-n2cnc3cc(OC)c(OC)cc32)cc1OCc1ccccc1C(F)(F)F | 14.2% | 1.42% | 3.32% | 3.19% | 5.06% | 6.71% | 8.35% | -1.1% | 0.5% | -0.5% | -4% | 1.74% | 9.64% | 2.19% | 9.86% | 4.58% | 29.1% | 1.43% | 4.41% | 1.34%
2 | OCCCNc1nccc(-c2c(-c3ccc(F)cc3)nn3cc(C(F)(F)F)ccc23)n1 | 6.1% | 0.58% | 1.65% | 4.09% | 6.03% | 5.06% | 8.49% | -0.48% | -0.71% | 5.03% | 0.36% | 3.37% | 5.41% | 2.38% | 5.06% | 0.14% | 3.92% | 0.22% | 1.57% | 3.24%
3 | O=C(Nc1n[nH]c2nnc(-c3cccnc3)cc12)C1CC1 | 3.64% | -2.07% | -3.95% | -0.02% | 1.38% | 0.98% | 2.5% | 2.39% | 0.54% | 1.35% | 0.88% | 0.17% | 3.48% | 1.38% | 1.88% | -1.13% | 0.09% | 0.32% | 1.68% | 0.12%
4 | c1ccc(-c2n[nH]cc2-c2ccnc(-c3ccc(OCCn4ccnc4)cc3)c2)nc1 | 19.1% | 3.8% | 3.01% | 3.08% | 10.7% | -2.63% | 8.69% | 0.16% | 3.94% | -0.7% | 0.33% | 0.42% | 0.73% | 0.28% | 3.93% | -0.4% | 5.89% | -0.42% | 0.83% | 2.17%
5 | COc1c(C(N)=O)cc(-c2ccc(Cl)cc2)cc1-c1ccc(S(N)(=O)=O)cc1 | 7.43% | 6.88% | 6.97% | 12.2% | 14.6% | 10.9% | 14.6% | -1.8% | -2.15% | 1.78% | 4.05% | 7.49% | 3.79% | 5.29% | 7.54% | 2.66% | 3.9% | 1.22% | 3.03% | 4.76%
6 | CCOc1ccc2c(-c3ccnc(Nc4cc(OC)cc(C(F)(F)F)c4)n3)cnn2n1 | 5.26% | 8% | 7.47% | 4.18% | 20.7% | -3.54% | 16.3% | 2.39% | 4.4% | -3.45% | -0.62% | 2.25% | 7.24% | 7.37% | 13.5% | 2.46% | 12.4% | 0.16% | 1.19% | 0.62%
7 | COc1cc(Nc2ncc(-c3ccccc3)o2)cc(OC)c1 | 13.2% | 4.66% | -0.05% | 3.98% | 11.9% | 14.9% | 49.7% | 2.58% | 3.5% | -2.45% | -7.57% | 2.12% | 7.94% | 3.94% | 7.85% | 2.49% | 31.1% | 1.44% | 3.07% | 3.5%
8 | Cc1cc(O)cc(C)c1/C=C/c1cncc(C(=O)OC(C)(C)C)c1 | 12.1% | 8.51% | 8.66% | 6.94% | 10.4% | 14.1% | 58.6% | 10.2% | 43.4% | -0.49% | 0.64% | 5.96% | 30.2% | 2.09% | 3.67% | 2.08% | 15.7% | 1.33% | 4.9% | 3.36%
9 | COc1ccc(Nc2ncc(-c3ccccc3)o2)cc1OC | 27.2% | -0.4% | 5.46% | 7.2% | 24.5% | 12.2% | 54% | 0.67% | 2.69% | 4.52% | 0.42% | 2.91% | 9.41% | 2.1% | 8.87% | 5.16% | 26.8% | -0.28% | 2.05% | -1.61%
10 | COc1cccc(Nc2nccc(-c3cnn4ncccc34)n2)c1 | 24% | 6.23% | 15.1% | 38.2% | 71.1% | 7.33% | 41.6% | 1.25% | -1.9% | -0.98% | 34.2% | 4.27% | 25.1% | 5.94% | 21.3% | 15.3% | 65.9% | 1.79% | 21.7% | 4.75%
